# Experimental data from article PMC7862700, “An all-to-all approach to the identification of sequence-specific readers for epigenetic DNA modifications on cytosine”.
# Columns and labels:
# Assay in all cases: DAPPL (digital affinity profiling via proximity ligation, sequencing); 10 mM Tris-HCl pH 7.5, 50 mM NaCl, 1 mM DTT, 4% glycerol, room temperature, 30 min; GST-TFs on glutathione beads, 16-mer random dsDNA library, 0.1% formaldehyde crosslink after washing; high values mean tight binding
# FEV = molecular target: T1, FEV (Homo sapiens, UniProt Q99581 1-238); settings: protein: recombinant; tags: N-terminal GST; dsDNA, one strand shown
# T1 sequence: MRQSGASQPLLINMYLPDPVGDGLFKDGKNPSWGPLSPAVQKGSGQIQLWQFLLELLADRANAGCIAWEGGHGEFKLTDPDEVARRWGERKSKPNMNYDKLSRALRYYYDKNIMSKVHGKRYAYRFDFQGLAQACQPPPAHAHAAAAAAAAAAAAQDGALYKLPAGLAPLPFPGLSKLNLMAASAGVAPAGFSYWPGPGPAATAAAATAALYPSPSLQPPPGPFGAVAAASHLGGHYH
# In short: (§1)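 Pools were built from human transcription factors expressed in yeast as GST fusions, captured on glutathione beads and DNA-barcoded, along with a tag-only sample. Incubation with 200 nmole of a 16-mer random double-stranded DNA library lasted 30 min at room temperature in Tris/NaCl/DTT/glycerol buffer, and was followed by washing, 0.1% formaldehyde crosslinking, proximity ligation, PCR amplification and Illumina NextSeq500 sequencing. Binding signal is the quotient of each hexamer's read frequency for a factor and its frequency for the tag-only sample.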
# ETV5 = ETV5 (Homo sapiens, UniProt P41161 1-510); settings: protein: recombinant; tags: N-terminal GST; dsDNA, one strand shown
# ETV5, sequence (P41161 whole entry): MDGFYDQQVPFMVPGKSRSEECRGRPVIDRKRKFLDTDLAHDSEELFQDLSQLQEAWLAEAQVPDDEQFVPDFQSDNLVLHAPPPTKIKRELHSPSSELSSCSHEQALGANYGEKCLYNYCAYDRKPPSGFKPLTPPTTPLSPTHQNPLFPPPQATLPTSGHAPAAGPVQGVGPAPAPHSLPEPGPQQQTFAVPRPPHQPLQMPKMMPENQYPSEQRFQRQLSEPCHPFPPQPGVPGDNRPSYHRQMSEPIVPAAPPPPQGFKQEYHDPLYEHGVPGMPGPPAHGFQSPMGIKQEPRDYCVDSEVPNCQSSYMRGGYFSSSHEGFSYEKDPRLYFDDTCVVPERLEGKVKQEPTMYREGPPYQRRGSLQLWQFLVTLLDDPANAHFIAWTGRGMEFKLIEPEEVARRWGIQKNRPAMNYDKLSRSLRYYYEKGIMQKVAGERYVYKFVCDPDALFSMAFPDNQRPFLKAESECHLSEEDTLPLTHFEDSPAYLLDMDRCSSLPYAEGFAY
# In short: as §1
# HSF1 = HSF1 (Homo sapiens, UniProt Q00613 1-529); settings: protein: recombinant; tags: N-terminal GST; chain copies: 3; dsDNA, one strand shown
# HSF1, sequence (Q00613 whole entry): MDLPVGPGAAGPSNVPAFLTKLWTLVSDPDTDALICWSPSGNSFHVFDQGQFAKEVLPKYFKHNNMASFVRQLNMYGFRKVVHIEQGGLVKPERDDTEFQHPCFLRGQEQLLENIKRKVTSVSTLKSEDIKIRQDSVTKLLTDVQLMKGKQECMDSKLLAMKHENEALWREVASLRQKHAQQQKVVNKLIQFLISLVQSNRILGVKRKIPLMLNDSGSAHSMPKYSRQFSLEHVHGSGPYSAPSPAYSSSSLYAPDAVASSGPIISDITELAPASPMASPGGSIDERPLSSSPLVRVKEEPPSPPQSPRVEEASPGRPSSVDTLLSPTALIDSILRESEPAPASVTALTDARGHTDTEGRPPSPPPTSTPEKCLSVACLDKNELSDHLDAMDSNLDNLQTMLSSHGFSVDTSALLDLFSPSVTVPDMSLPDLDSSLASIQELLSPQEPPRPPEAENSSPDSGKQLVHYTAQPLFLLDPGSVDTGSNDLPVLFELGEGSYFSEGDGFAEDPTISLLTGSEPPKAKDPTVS
# In short: as §1
# SPIC = molecular target: T2, SPIC (Homo sapiens, UniProt Q8N5J4 1-248); settings: protein: recombinant; tags: N-terminal GST; dsDNA, one strand shown
# T2 sequence: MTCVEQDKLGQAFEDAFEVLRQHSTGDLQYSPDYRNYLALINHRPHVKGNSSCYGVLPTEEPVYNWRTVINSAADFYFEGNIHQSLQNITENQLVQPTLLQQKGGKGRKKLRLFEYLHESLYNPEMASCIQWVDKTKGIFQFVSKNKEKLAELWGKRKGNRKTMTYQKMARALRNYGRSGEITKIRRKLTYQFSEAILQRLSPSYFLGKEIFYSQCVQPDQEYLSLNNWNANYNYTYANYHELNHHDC
# In short: as §1
# ELF4 = ELF4 (Homo sapiens, UniProt Q99607 1-663); settings: protein: recombinant; tags: N-terminal GST; dsDNA, one strand shown
# ELF4, sequence (Q99607 whole entry): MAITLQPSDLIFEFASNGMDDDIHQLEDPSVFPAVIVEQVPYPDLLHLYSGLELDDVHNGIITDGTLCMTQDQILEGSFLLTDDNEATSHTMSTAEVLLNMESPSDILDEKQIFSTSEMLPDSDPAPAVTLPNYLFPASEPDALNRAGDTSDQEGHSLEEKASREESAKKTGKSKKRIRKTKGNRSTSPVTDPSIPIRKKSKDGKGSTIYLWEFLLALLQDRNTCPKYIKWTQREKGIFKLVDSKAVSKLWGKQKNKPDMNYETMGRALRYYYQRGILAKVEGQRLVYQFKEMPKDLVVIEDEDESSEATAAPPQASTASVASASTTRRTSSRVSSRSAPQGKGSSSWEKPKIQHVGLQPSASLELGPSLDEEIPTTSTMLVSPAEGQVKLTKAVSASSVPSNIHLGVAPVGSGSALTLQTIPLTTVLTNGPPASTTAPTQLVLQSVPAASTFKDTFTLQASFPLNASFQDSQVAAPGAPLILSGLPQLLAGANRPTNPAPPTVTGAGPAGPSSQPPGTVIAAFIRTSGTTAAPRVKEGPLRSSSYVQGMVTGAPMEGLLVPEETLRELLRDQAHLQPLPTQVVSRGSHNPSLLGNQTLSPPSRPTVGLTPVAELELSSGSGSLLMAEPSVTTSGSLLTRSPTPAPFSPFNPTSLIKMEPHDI
# In short: as §1
# ELK4 = molecular target: T3, ELK4 (Homo sapiens, UniProt P28324-2 1-405); settings: protein: recombinant; tags: N-terminal GST; dsDNA, one strand shown
# T3 sequence: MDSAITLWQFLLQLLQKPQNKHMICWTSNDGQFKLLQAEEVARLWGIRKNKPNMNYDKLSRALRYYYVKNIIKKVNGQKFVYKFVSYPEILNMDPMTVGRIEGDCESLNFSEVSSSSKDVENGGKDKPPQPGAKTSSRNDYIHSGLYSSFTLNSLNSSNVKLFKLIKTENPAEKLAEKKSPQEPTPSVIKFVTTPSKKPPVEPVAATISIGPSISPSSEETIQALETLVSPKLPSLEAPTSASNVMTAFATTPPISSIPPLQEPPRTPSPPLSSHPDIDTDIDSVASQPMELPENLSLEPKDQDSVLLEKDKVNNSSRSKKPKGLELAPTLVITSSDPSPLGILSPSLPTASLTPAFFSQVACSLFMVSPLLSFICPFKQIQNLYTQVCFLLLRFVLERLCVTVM
# In short: as §1
# ETV2 = molecular target: T4, ETV2 (Homo sapiens, UniProt O00321 1-342); settings: protein: recombinant; tags: N-terminal GST; dsDNA, one strand shown
# T4 sequence: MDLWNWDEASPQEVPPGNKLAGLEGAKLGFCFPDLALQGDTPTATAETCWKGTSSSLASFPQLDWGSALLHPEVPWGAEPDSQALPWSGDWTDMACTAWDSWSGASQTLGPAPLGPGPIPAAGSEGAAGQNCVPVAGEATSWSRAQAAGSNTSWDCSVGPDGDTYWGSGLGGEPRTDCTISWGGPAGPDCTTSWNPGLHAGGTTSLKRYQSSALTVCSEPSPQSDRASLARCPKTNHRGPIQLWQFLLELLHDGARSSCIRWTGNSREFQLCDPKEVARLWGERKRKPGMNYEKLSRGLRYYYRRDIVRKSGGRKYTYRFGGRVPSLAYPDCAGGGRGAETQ
# In short: as §1
# ELF3 = molecular target: T5, ELF3 (Homo sapiens, UniProt P78545 1-371); settings: protein: recombinant; tags: N-terminal GST; dsDNA, one strand shown
# T5 sequence: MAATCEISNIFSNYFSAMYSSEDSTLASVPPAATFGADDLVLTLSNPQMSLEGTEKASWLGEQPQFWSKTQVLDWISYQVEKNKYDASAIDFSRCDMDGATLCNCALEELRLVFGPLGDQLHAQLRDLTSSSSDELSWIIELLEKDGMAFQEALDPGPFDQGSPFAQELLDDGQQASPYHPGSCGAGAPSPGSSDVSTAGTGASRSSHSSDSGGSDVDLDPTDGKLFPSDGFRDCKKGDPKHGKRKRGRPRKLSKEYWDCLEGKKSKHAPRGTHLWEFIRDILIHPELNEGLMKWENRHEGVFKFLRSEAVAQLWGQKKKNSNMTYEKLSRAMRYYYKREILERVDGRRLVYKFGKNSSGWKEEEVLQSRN
# In short: as §1
# CRX = CRX (Homo sapiens, UniProt O43186 1-299); settings: protein: recombinant; tags: N-terminal GST; dsDNA, one strand shown
# CRX, sequence (O43186 whole entry): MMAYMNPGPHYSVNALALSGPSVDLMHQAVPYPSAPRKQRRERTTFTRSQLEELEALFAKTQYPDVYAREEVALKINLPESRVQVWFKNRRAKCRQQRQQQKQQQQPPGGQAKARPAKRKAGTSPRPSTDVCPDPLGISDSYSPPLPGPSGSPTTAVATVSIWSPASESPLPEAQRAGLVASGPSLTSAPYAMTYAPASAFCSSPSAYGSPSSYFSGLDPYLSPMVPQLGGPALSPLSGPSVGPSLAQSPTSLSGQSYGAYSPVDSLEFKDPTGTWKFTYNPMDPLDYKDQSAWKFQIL
# In short: as §1
# ETV1 = ETV1 (Homo sapiens, UniProt P50549 1-477); settings: protein: recombinant; tags: N-terminal GST; dsDNA, one strand shown
# ETV1, sequence (P50549 whole entry): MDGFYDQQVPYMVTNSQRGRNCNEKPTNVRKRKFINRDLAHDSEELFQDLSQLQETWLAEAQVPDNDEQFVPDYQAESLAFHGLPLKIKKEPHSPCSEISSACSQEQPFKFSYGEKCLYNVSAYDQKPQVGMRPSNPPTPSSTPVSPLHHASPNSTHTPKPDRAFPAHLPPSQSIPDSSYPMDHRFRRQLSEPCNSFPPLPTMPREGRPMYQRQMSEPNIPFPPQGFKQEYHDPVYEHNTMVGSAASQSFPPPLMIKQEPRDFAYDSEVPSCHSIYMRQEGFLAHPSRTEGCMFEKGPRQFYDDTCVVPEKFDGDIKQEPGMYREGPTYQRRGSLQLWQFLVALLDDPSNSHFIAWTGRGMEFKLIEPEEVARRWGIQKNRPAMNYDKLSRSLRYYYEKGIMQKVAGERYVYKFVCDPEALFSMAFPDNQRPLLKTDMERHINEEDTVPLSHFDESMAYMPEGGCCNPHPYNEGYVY
# In short: as §1
# ERF = molecular target: T6, ERF (Homo sapiens, UniProt P50548 1-548); settings: protein: recombinant; tags: N-terminal GST; dsDNA, one strand shown
# T6 sequence: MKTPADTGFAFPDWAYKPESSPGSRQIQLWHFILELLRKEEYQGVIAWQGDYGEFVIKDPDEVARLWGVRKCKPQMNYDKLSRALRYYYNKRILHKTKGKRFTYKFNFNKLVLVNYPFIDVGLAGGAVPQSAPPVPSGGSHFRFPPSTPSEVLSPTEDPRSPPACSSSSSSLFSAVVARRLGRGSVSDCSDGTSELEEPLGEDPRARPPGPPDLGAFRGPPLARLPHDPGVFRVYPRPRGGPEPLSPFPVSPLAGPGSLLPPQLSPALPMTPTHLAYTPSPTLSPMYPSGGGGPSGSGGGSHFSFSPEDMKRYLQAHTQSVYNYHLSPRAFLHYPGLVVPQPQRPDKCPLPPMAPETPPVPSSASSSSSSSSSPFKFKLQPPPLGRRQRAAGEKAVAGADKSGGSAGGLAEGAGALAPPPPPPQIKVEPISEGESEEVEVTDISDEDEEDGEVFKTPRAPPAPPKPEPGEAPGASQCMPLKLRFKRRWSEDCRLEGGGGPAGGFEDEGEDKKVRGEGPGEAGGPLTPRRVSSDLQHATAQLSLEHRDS
# In short: as §1
# ETV3L = molecular target: T7, ETV3L (Homo sapiens, UniProt Q6ZN32 1-361); settings: protein: recombinant; tags: N-terminal GST; dsDNA, one strand shown
# T7 sequence: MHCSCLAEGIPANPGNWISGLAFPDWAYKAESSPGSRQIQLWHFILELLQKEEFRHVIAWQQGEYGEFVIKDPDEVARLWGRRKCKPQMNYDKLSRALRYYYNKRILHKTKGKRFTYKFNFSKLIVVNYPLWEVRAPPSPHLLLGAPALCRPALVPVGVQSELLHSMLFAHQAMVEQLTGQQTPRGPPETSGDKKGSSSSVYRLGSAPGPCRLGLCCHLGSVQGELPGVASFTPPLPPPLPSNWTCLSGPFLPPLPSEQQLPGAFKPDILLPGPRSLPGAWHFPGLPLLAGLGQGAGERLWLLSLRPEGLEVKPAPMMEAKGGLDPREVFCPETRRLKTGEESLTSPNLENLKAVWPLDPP
# In short: as §1
# ETS2 = molecular target: T8, ETS2 (Homo sapiens, UniProt P15036 1-469); settings: protein: recombinant; tags: N-terminal GST; dsDNA, one strand shown
# T8 sequence: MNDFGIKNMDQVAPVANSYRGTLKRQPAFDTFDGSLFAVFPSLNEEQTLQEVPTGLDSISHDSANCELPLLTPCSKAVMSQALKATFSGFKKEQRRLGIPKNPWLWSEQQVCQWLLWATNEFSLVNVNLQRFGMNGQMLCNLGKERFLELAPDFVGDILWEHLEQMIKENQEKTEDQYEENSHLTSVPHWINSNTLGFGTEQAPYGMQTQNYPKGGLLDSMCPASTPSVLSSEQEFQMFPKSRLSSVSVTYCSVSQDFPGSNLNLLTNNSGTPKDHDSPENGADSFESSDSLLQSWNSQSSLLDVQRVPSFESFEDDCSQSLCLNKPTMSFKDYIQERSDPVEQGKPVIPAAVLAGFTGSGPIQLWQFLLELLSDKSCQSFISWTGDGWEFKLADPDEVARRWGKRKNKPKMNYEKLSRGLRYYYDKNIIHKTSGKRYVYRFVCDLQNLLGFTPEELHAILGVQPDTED
# In short: as §1
# SPDEF = molecular target: T9, SPDEF (Homo sapiens, UniProt O95238 1-335); settings: protein: recombinant; tags: N-terminal GST; dsDNA, one strand shown
# T9 sequence: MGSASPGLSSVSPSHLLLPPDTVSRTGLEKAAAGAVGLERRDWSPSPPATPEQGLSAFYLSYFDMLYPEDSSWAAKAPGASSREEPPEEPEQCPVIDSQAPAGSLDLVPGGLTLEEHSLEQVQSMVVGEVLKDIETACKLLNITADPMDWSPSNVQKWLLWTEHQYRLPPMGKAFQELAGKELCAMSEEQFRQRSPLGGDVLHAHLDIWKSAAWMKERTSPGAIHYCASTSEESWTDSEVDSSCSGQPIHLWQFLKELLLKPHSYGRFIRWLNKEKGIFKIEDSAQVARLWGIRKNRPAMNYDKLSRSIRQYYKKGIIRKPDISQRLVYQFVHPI
# In short: as §1
# ETV7 = molecular target: T10, ETV7 (Homo sapiens, UniProt Q9Y603 1-341); settings: protein: recombinant; tags: N-terminal GST; dsDNA, one strand shown
# T10 sequence: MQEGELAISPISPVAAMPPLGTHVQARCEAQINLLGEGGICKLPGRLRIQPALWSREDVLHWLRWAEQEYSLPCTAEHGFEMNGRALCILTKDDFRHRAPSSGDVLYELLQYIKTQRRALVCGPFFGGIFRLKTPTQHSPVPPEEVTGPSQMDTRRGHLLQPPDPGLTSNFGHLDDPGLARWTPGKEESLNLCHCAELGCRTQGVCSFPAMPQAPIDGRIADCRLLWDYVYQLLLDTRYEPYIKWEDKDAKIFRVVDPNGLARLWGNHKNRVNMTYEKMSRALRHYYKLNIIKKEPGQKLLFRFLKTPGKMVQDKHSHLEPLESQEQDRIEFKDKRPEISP
# In short: as §1
# ELF5 = molecular target: T11, ELF5 (Homo sapiens, UniProt Q9UKW6-2 1-255); settings: protein: recombinant; tags: N-terminal GST; dsDNA, one strand shown
# T11 sequence: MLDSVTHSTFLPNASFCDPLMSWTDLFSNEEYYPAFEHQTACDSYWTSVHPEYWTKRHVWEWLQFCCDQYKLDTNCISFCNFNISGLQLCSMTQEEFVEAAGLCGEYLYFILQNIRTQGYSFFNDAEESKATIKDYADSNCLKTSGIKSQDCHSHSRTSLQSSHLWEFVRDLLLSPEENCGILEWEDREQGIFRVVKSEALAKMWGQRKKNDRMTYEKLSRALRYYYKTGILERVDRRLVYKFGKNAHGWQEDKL
# In short: as §1
# ETV3 = molecular target: T12, ETV3 (Homo sapiens, UniProt P41162-2 1-143); settings: protein: recombinant; tags: N-terminal GST; dsDNA, one strand shown
# T12 sequence: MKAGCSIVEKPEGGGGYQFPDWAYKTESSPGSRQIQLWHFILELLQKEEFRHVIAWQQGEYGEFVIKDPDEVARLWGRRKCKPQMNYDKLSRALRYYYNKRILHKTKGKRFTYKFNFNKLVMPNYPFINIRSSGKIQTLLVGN
# In short: as §1
# ETV6 = ETV6 (Homo sapiens, UniProt P41212 1-452); settings: protein: recombinant; tags: N-terminal GST; dsDNA, one strand shown
# ETV6, sequence (P41212 whole entry): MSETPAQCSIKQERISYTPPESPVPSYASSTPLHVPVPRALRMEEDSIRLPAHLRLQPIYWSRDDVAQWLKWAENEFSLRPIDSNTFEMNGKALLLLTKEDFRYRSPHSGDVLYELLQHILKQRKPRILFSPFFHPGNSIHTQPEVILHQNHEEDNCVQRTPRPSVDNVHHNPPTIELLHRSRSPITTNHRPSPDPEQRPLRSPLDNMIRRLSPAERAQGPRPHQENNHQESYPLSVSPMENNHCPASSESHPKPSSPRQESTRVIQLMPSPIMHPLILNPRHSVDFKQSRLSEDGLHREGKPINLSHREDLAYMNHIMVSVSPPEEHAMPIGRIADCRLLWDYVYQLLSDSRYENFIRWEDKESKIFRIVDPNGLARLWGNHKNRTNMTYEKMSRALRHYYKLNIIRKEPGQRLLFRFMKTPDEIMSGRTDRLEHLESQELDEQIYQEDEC
# In short: as §1
sequence,measurement,setting,value
TACATG,binding signal,FEV,"1.12 fold enrichment (6-mer frequency, TF over GST control)"
same,binding signal,ETV5,"1.26 fold enrichment (6-mer frequency, TF over GST control)"
same,binding signal,HSF1,"1.08 fold enrichment (6-mer frequency, TF over GST control)"
same,binding signal,SPIC,"1.17 fold enrichment (6-mer frequency, TF over GST control)"
same,binding signal,ELF4,"1.29 fold enrichment (6-mer frequency, TF over GST control)"
same,binding signal,ELK4,"1.24 fold enrichment (6-mer frequency, TF over GST control)"
same,binding signal,ETV2,"1.24 fold enrichment (6-mer frequency, TF over GST control)"
same,binding signal,ELF3,"1.28 fold enrichment (6-mer frequency, TF over GST control)"
same,binding signal,CRX,"1.09 fold enrichment (6-mer frequency, TF over GST control)"
same,binding signal,ETV1,"1.21 fold enrichment (6-mer frequency, TF over GST control)"
same,binding signal,ERF,"1.34 fold enrichment (6-mer frequency, TF over GST control)"
same,binding signal,ETV3L,"1.2 fold enrichment (6-mer frequency, TF over GST control)"
same,binding signal,ETS2,"1.2 fold enrichment (6-mer frequency, TF over GST control)"
same,binding signal,SPDEF,"1.21 fold enrichment (6-mer frequency, TF over GST control)"
same,binding signal,ETV7,"1.25 fold enrichment (6-mer frequency, TF over GST control)"
same,binding signal,ELF5,"1.16 fold enrichment (6-mer frequency, TF over GST control)"
same,binding signal,ETV3,"1.33 fold enrichment (6-mer frequency, TF over GST control)"
same,binding signal,ETV6,"1.24 fold enrichment (6-mer frequency, TF over GST control)"
